# From the supplement of paper PMC4022240
# ± gives the standard deviation.
# T1: HaloTag-ATRX ADD domain (163-292)
# T1 chain: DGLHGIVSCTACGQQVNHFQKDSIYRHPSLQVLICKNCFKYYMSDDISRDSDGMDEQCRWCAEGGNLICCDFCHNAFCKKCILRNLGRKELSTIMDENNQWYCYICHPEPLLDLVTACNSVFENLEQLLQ
# Key:
# Experiment in all cases: peptide microarray binding signal (635 nm), min-max normalized on array (fraction of array maximum); higher = stronger binding
# Conditions in all cases: peptide region: H3 11-23
# [1] = target: T1, HaloTag-ATRX ADD domain (163-292)
# Outline: (§1)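 Within each library, mean intensities of triplicate spots were min-max scaled to give the binding signal. The spots were histone 13-mer peptide–cellulose conjugates on nitrocellulose with a Cy3 tracer, blocked overnight at 4°C. They were then probed for 1 h at 4°C using biotin-labelled HaloTag reader fusions (10 nM to 1 μM) with streptavidin-Alexa Fluor 647 or rabbit histone antibodies (1:10,000 to 1:2,000) with anti-rabbit Alexa 647, and scanned at 635 nm for signal and 532 nm for misprints on an Axon GenePix 4000B.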
# [2] = target: HaloTag-ING2 PHD (mouse Ing2 200-280)
# Outline: as §1
# [3] = target: anti-H3K4me3 antibody ab8580
# Outline: as §1
# [4] = target: anti-H3K9me3 antibody ab8898
# Outline: as §1
# [5] = peptide modifications: H3R17me2s H3K18ac, binder concentration: 1:2,000 dilution
# [6] = peptide modifications: H3R17me2s H3K18ac, binder concentration: 1:10,000 dilution
# [7] = peptide modifications: H3R17me2a H3K18me1, binder concentration: 1:2,000 dilution
# [8] = peptide modifications: H3R17me2a H3K18me1, binder concentration: 1:10,000 dilution
# [9] = peptide modifications: H3R17me2s H3K18me1, binder concentration: 1:2,000 dilution
# [10] = peptide modifications: H3R17me2s H3K18me1, binder concentration: 1:10,000 dilution
# [11] = peptide modifications: H3R17me2a H3K18me3, binder concentration: 1:2,000 dilution
# [12] = peptide modifications: H3R17me2a H3K18me3, binder concentration: 1:10,000 dilution
# [13] = peptide modifications: H3R17me2s H3K18me3, binder concentration: 1:2,000 dilution
# [14] = peptide modifications: H3R17me2s H3K18me3, binder concentration: 1:10,000 dilution
binder,measurement,setting,value
TGGKAPRKQLATK [H3 11-23 T G G K A P Rme2s Kac Q L A T K],peptide microarray binding signal,"[1]; peptide modifications: H3R17me2s H3K18ac, binder concentration: 50 nM",0.00658 ± 0.00084
same,peptide microarray binding signal,"[1]; peptide modifications: H3R17me2s H3K18ac, binder concentration: 500 nM",0.0081 ± 0.0003
same,peptide microarray binding signal,"[2]; peptide modifications: H3R17me2s H3K18ac, binder concentration: 10 nM",0.00776 ± 0.00012
same,peptide microarray binding signal,"[2]; peptide modifications: H3R17me2s H3K18ac, binder concentration: 100 nM",0.0133 ± 0.00095
same,peptide microarray binding signal,[3]; [5],0.00415 ± 0.00025
same,peptide microarray binding signal,[3]; [6],0.00468 ± 0.00016
same,peptide microarray binding signal,[4]; [5],0.00156 ± 4.6e-05
same,peptide microarray binding signal,[4]; [6],0.001441 ± 1.4e-05
TGGKAPRKQLATK [H3 11-23 T G G K A P Rme2a Kme Q L A T K],peptide microarray binding signal,"[1]; peptide modifications: H3R17me2a H3K18me1, binder concentration: 50 nM",0.0073 ± 0.00016
same,peptide microarray binding signal,"[1]; peptide modifications: H3R17me2a H3K18me1, binder concentration: 500 nM",0.0126 ± 0.0004
same,peptide microarray binding signal,"[2]; peptide modifications: H3R17me2a H3K18me1, binder concentration: 10 nM",0.00949 ± 0.00068
same,peptide microarray binding signal,"[2]; peptide modifications: H3R17me2a H3K18me1, binder concentration: 100 nM",0.0322 ± 0.008
same,peptide microarray binding signal,[3]; [7],0.00823 ± 0.0013
same,peptide microarray binding signal,[3]; [8],0.00496 ± 0.00085
same,peptide microarray binding signal,[4]; [7],0.00281 ± 0.00028
same,peptide microarray binding signal,[4]; [8],0.00173 ± 1.7e-05
TGGKAPRKQLATK [H3 11-23 T G G K A P Rme2s Kme Q L A T K],peptide microarray binding signal,"[1]; peptide modifications: H3R17me2s H3K18me1, binder concentration: 50 nM",0.00755 ± 0.00027
same,peptide microarray binding signal,"[1]; peptide modifications: H3R17me2s H3K18me1, binder concentration: 500 nM",0.00986 ± 0.00028
same,peptide microarray binding signal,"[2]; peptide modifications: H3R17me2s H3K18me1, binder concentration: 10 nM",0.0187 ± 0.00059
same,peptide microarray binding signal,"[2]; peptide modifications: H3R17me2s H3K18me1, binder concentration: 100 nM",0.0288 ± 0.002
same,peptide microarray binding signal,[3]; [9],0.0153 ± 0.0029
same,peptide microarray binding signal,[3]; [10],0.0127 ± 0.0012
same,peptide microarray binding signal,[4]; [9],0.00368 ± 0.00012
same,peptide microarray binding signal,[4]; [10],0.00254 ± 3.9e-05
TGGKAPRKQLATK [H3 11-23 T G G K A P Rme2a Kme3 Q L A T K],peptide microarray binding signal,"[1]; peptide modifications: H3R17me2a H3K18me3, binder concentration: 50 nM",0.0133 ± 0.00073
same,peptide microarray binding signal,"[1]; peptide modifications: H3R17me2a H3K18me3, binder concentration: 500 nM",0.0186 ± 0.0037
same,peptide microarray binding signal,"[2]; peptide modifications: H3R17me2a H3K18me3, binder concentration: 10 nM",0.0148 ± 0.0037
same,peptide microarray binding signal,"[2]; peptide modifications: H3R17me2a H3K18me3, binder concentration: 100 nM",0.0224 ± 0.0093
same,peptide microarray binding signal,[3]; [11],0.284 ± 0.098
same,peptide microarray binding signal,[3]; [12],0.305 ± 0.1
same,peptide microarray binding signal,[4]; [11],0.0475 ± 0.015
same,peptide microarray binding signal,[4]; [12],0.0213 ± 0.0043
TGGKAPRKQLATK [H3 11-23 T G G K A P Rme2s Kme3 Q L A T K],peptide microarray binding signal,"[1]; peptide modifications: H3R17me2s H3K18me3, binder concentration: 50 nM",0.00476 ± 0.00011
same,peptide microarray binding signal,"[1]; peptide modifications: H3R17me2s H3K18me3, binder concentration: 500 nM",0.00814 ± 0.00026
same,peptide microarray binding signal,"[2]; peptide modifications: H3R17me2s H3K18me3, binder concentration: 10 nM",0.0107 ± 0.0017
same,peptide microarray binding signal,"[2]; peptide modifications: H3R17me2s H3K18me3, binder concentration: 100 nM",0.0204 ± 0.0049
same,peptide microarray binding signal,[3]; [13],0.0681 ± 0.028
same,peptide microarray binding signal,[3]; [14],0.0469 ± 0.0085
same,peptide microarray binding signal,[4]; [13],0.0662 ± 0.01
same,peptide microarray binding signal,[4]; [14],0.0267 ± 0.0059
